Measured values: PubChem BioAssay (NCATS)
Inconclusive results are not listed. The source made the active and inactive calls. Unless noted, the call rests on the fitted dose curve; in most records, active means well fitted curve in the direction sought with a large enough effect; inconclusive means small, poorly fitted or top-dose-only effect, or another doubt; inactive means no such curve, though single readings can be large; an effect the other way counts as inactive or inconclusive.

Legend:
[1] = Cytometric Cell-Based qHTS for Inhibitors of the mTORC1 Signaling Pathway in MEF (Tsc2-/-, p53-/-) Cells (AID 2660);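 further: Tsc2 and p53 null MEFs carrying empty vector with compound for 24 h; percent of cells above a phospho-rpS6 to PI ratio cutoff in each well; series mostly up to about 38 µM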
Outline: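 Immunofluorescence qHTS of rpS6 Ser235/236 phosphorylation: MEFs (Tsc2-/-, p53-/-) treated 24 h, 37 C, in DMEM + 10% FBS. Alexa-488 signal normalized to PI count, referenced to rapamycin (7.5 nM) and DMSO; PI cell number recorded for viability.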

[2] = High Content Imaging Cell-Based qHTS for Inhibitors of the mTORC1 Signaling Pathway in MEF (Tsc2-/-, p53-/-) Cells (AID 2666);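 further: percent of cells scored positive for phospho-rpS6 Ser235/236 immunostaining by imaging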
Outline: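 Cells were plated, dosed with compound after 24 hrs, and incubated another 24 hrs at 37 degree Celsius. Fixed cells were immunostained for phospho-rpS6 Ser235/236 and counterstained, and the normalized signal was scored as % active cells against rapamycin and DMSO controls.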

[3] = High Content Imaging Cell-Based qHTS for Inhibitors of the mTORC1 Signaling Pathway in MEF Cells (AID 2667);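 further: Tsc2-/- p53-/- MEFs stably re-expressing wild-type Tsc2 exposed 24 h; series mostly up to about 38 µM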
Outline: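 Immunofluorescence for rpS6 phosphorylation in MEFs of Tsc2-/-, p53-/- background rescued with WT Tsc2. Compound exposure lasted 24 hrs. Inhibition was scored against rapamycin-treated control wells.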

[4] = Cytometry Cell-Based qHTS for Inhibitors of the mTORC1 Signaling Pathway in MEF cells (AID 2668);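 further: Tsc2-/- p53-/- mouse embryonic fibroblasts stably re-expressing wild-type Tsc2; percent cells positive for phospho-rpS6 Ser235/236 relative to propidium iodide stain; series mostly up to about 38 µM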
Outline: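 In MEFs grown in DMEM + 10% FBS, a 24 hrs compound exposure preceded imaging of phospho-rpS6 Ser235/236 by laser-scanning cytometry.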

[5] = Validation screen for small molecules that induce DNA re-replication in MCF 10A normal breast cells (AID 463097); further: nearly all actives have a fitted effect of over 60% in size
Outline: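 Following 48 hr compound incubation (37 C, 5% CO2), MCF 10A cells receive Hoechst for 40 min at 37 C. Nuclei are then scanned (excitation 405 nm, emission 500-530 nm) for total fluorescence intensity.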

[6] = target: Ubiquitin carboxyl-terminal hydrolase 2 (Homo sapiens) (UniProt O75604); assay: qHTS Validation Assay for Inhibitors of Ubiquitin-specific Protease USP2a Using CHOP2 as the Reporter (AID 463106)
Outline: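 10nM USP2 core + cpd, 30min RT; add 25nM Ub-CHOP2/25nM substrate; 60min RT; FI 485/531nm. Buffer Tris pH 8.0, CaCl2, BME, CHAPS. Norm. to NEM = 100% inhibition; time-zero read flags fluorescent artifacts.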

[7] = target: Tumor susceptibility gene 101 protein (Homo sapiens) (UniProt Q99816); assay: qHTS Validation Assay for Iinhibitors of HIV-1 Budding by Blocking the Interaction of PTAP/TSG101 (AID 485342; calls by dose curve)
Outline: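 Compound wells held the Tsg101 binding domain (10 uM) and a FITC-conjugated PTAP peptide (50 nM) in buffer at pH 7.5 containing 0.15 M NaCl and 0.01% Tween 20; polarization was recorded after 20 min, r.t.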

[8] = target: DNA polymerase III PolC-type (Bacillus subtilis (strain 168)) (UniProt P13267); assay: qHTS Validation Assay for the Inhibitors of DNA Replication in Gram-Positive Bacteria (AID 485295);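 further: reconstituted holoenzyme with PolC plus beta clamp SSB and primase; PicoGreen fluorescence of double-stranded DNA made on primed circular M13 template; series mostly up to about 57 µM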
Outline: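 Inhibition of DNA synthesis by the reconstituted PolC holoenzyme, monitored through PicoGreen staining of dsDNA formed from ssM13Gori, dNTPs and NTPs, with compound preincubation and room-temperature reaction.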

[9] = qHTS Validation Assay to Find Inhibitors of Chronic Active B-Cell Receptor Signaling (AID 485345; active means well fitted curve in the direction sought with a large enough effect in the main read-out, with a control signal flat, not every such curve was filed as active)
Outline: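 Read-out: ratio of filter-corrected green (IkappaBalpha fusion) to red (native) luciferase signal in doxycycline-induced TMD8 cells after 4 h at 37C. Titration spanned 46 uM–3 nM; Data were normalised to basal cells and 10 uM MG-132 wells.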

Measured: Potency

Chain of DNA polymerase III PolC-type (Bacillus subtilis (strain 168)) (P13267 whole entry, looked up): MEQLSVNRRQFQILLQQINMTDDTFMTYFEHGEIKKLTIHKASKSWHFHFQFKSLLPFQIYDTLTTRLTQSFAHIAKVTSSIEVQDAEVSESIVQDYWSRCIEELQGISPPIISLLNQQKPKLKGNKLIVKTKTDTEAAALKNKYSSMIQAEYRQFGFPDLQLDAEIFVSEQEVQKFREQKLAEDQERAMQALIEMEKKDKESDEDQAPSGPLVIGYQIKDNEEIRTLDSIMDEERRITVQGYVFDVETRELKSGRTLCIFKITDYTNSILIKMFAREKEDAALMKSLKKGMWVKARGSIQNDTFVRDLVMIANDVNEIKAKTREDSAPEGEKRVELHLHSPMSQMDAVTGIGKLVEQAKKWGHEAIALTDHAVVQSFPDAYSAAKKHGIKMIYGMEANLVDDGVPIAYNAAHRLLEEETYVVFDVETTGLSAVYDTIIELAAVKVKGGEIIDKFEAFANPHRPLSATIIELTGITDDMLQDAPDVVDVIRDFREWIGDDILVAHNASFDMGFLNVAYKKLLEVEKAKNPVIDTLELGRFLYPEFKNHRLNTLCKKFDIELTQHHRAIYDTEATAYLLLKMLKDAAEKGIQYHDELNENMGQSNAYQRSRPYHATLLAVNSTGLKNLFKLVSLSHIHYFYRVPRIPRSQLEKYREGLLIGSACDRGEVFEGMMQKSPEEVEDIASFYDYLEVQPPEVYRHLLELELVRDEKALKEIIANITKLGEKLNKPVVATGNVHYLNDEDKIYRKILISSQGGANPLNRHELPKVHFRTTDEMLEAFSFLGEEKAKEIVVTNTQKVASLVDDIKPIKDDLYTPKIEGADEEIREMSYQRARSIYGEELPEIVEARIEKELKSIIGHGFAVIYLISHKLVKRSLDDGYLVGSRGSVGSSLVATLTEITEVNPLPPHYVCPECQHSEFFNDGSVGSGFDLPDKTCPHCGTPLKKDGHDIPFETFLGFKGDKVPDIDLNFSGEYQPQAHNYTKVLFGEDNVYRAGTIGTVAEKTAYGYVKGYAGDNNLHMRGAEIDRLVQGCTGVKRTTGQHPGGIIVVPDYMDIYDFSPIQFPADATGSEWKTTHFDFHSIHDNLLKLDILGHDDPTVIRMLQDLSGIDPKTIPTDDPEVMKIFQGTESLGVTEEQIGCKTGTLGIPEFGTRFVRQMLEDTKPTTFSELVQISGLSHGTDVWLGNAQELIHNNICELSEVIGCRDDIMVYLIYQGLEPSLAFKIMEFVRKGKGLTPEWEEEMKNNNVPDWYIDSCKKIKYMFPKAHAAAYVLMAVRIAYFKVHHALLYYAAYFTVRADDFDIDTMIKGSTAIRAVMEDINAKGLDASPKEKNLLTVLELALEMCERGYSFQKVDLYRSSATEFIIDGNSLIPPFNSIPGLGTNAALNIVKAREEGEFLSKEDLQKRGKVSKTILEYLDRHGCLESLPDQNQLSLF
Chain of Tumor susceptibility gene 101 protein (Homo sapiens) (Q99816 whole entry, looked up, the tested form may be a part): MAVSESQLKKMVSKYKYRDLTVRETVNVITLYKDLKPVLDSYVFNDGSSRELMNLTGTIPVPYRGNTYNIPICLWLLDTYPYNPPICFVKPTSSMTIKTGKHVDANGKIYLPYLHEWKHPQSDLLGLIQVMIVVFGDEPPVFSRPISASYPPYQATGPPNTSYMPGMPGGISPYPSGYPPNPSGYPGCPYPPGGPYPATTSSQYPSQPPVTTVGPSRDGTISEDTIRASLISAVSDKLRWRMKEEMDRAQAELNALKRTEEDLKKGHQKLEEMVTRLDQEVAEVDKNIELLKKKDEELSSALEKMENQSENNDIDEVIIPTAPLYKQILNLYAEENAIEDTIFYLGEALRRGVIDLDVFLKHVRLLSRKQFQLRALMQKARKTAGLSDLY
Chain of Ubiquitin carboxyl-terminal hydrolase 2 (Homo sapiens) (O75604 whole entry, looked up): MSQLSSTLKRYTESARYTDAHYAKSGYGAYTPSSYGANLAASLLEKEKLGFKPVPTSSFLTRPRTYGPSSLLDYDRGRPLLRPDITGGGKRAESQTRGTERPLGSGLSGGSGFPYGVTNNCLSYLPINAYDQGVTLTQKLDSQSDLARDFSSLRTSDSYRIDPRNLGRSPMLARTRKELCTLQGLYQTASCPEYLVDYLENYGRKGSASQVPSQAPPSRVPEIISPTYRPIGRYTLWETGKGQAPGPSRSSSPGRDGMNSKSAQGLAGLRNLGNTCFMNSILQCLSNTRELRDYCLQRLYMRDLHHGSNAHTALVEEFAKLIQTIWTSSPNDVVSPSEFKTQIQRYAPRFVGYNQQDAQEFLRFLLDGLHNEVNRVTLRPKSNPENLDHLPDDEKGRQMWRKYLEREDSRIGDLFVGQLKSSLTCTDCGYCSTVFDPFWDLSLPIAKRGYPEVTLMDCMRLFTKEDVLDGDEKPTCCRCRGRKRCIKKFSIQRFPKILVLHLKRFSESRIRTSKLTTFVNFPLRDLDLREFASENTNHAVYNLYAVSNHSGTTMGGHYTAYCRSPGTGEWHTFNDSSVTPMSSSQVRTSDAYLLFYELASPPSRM

Cn1c(=O)c2[nH]c(-c3ccc(S(=O)(=O)O)cc3)nc2n(C)c1=O
not listed: [8] | [9]
inactive: all other assays above

CC(C)(CO)Cc1cc(C(C)(C)C)c(O)c(C(C)(C)C)c1
not listed: [5] | [9]
inactive: all other assays above

O=C1OC(=O)C2C3CCC(O3)C12 (stereo not given)
not listed: [5] | [9]
inactive: all other assays above

NC1CONC1=O (stereo not given)
not listed: [5]
inactive: all other assays above

CNc1cc(NS(=O)(=O)c2ccc(N)cc2)nc(NC)n1
not listed: [5]
inactive: all other assays above

COc1cc(C(O)C(=O)O)ccc1O (stereo not given)
not listed: [5] | [7]
inactive: all other assays above

Nc1ncnc2c1nc(Br)n2C1OC2COP(=O)(O)O[C@@H]2C1O (stereo not given in full)
not listed: [5]
inactive: all other assays above

OC[C@H]1O[C@@H](n2cnc3cncnc32)[C@H](O)[C@@H]1O
not listed: [5] | [7]
inactive: all other assays above

C#CCn1c(=O)c2c(ncn2C)n(C)c1=O
not listed: [5] | [8] | [9]
inactive: all other assays above
